This is part of a sample that, as a whole, favours compounds with a hit. Of some 83,000 tested, about 20% had one in any assay.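 Testing used 96-well plates and a 48-hour single-concentration exposure. Example: -40 means 40% of the starting cells died.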 Activity calls are given as the source filed them. How the source made its calls: active means growth percent below 10; inactive means the rest.
Key:
Assay in all cases: NCI-60 one-dose screen, 48 h (100 = growth as untreated, 0 = no growth, -100 = all killed)
Conditions in all cases: 10 µM unless noted
HCT-15 colon = test system: HCT-15 colon
HT29 colon = test system: HT29 colon
SNB-75 CNS = test system: SNB-75 CNS
SNB-19 CNS = test system: SNB-19 CNS
U251 CNS = test system: U251 CNS
PC-3 prostate = test system: PC-3 prostate
UACC-62 melanoma = test system: UACC-62 melanoma
LOX IMVI melanoma = test system: LOX IMVI melanoma
SK-MEL-28 melanoma = test system: SK-MEL-28 melanoma
SK-MEL-2 melanoma = test system: SK-MEL-2 melanoma
EKVX NSCLC = test system: EKVX NSCLC
SN12C renal = test system: SN12C renal
UO-31 renal = test system: UO-31 renal
TK-10 renal = test system: TK-10 renal
ACHN renal = test system: ACHN renal
CAKI-1 renal = test system: CAKI-1 renal
A498 renal = test system: A498 renal
CCRF-CEM leukemia = test system: CCRF-CEM leukemia
MOLT-4 leukemia = test system: MOLT-4 leukemia
SK-MEL-5 melanoma = test system: SK-MEL-5 melanoma

Measured: growth

COc1cc2c(cc1-c1c(C)noc1C)ncc1nc(C3CC3)n([C@H](C)COC(F)F)c12
inactive: HCT-15 colon 23.9% | HT29 colon 17.3% | SNB-75 CNS 34.3% | SNB-19 CNS 60.1% | U251 CNS 52.8% | PC-3 prostate 39.1% | UACC-62 melanoma 25.5% | LOX IMVI melanoma 15.5% | SK-MEL-28 melanoma 63.5% | SK-MEL-2 melanoma 74.1% | EKVX NSCLC 56.9% | SN12C renal 71.4% | UO-31 renal 21.6% | TK-10 renal 26.5% | ACHN renal 40.6% | CAKI-1 renal 34.1% | CCRF-CEM leukemia 52% | MOLT-4 leukemia 42.2%
active: A498 renal 0.499%

CC(=O)Nc1cc(F)cc(C(F)(F)F)c1Cl
inactive: HCT-15 colon 102% | HT29 colon 101% | SNB-75 CNS 83.2% | SNB-19 CNS 106% | U251 CNS 105% | PC-3 prostate 95.7% | UACC-62 melanoma 102% | LOX IMVI melanoma 92.1% | SK-MEL-28 melanoma 101% | SK-MEL-2 melanoma 105% | EKVX NSCLC 98% | SN12C renal 105% | UO-31 renal 92.8% | TK-10 renal 104% | ACHN renal 99.3% | CAKI-1 renal 91.5% | A498 renal 100% | CCRF-CEM leukemia 102%

CCc1ccccc1NC(=O)c1sc2nc3c(cc2c1N)CCCC3
active: A498 renal 6.65%
inactive: HCT-15 colon 28.1% | HT29 colon 13.5% | SNB-75 CNS 12.3% | SNB-19 CNS 37.6% | U251 CNS 27.8% | PC-3 prostate 52.9% | SK-MEL-5 melanoma 34.8% | LOX IMVI melanoma 36.5% | SK-MEL-2 melanoma 31.8% | EKVX NSCLC 72.9% | SN12C renal 34.9% | UO-31 renal 48.9% | TK-10 renal 59.5% | ACHN renal 48.2% | CAKI-1 renal 45.6% | CCRF-CEM leukemia 18.3% | MOLT-4 leukemia 25.4%

CC(C)C[C@@H](NC(=O)[C@@H](Cc1ccccc1)NC(=O)c1cnccn1)B1O[C@H]2[C@H](O)[C@@H](C(=O)NCCCC[C@@H]3NC(=O)[C@@H](Cc4ccccc4)NC(=O)[C@H](CC(=O)O)NC(=O)CNC(=O)[C@H](CCCN=C(N)N)NC3=O)O[C@@H](CN)[C@H]2O1
active: HCT-15 colon -54% | HT29 colon -73.4% | SNB-75 CNS -65.4% | SNB-19 CNS -10.1% | U251 CNS -58.6% | PC-3 prostate -34.3% | UACC-62 melanoma -36.7% | LOX IMVI melanoma -86.1% | SK-MEL-28 melanoma -30.1% | SK-MEL-2 melanoma -38.5% | EKVX NSCLC -12.6% | SN12C renal -29.5% | UO-31 renal -16.4% | TK-10 renal -79.1% | ACHN renal -8.22% | CAKI-1 renal -44.2% | A498 renal -94.5% | CCRF-CEM leukemia 6.17% | MOLT-4 leukemia 0.435%

COc1cc2c3c(c4c5ccccc5[nH]c4c2c(OC)c1OC)C(=O)N(O)C3=O
active: A498 renal -16.8% | MOLT-4 leukemia 1.38%
inactive: HCT-15 colon 45.8% | HT29 colon 52.1% | SNB-75 CNS 72.6% | SNB-19 CNS 54.5% | U251 CNS 28% | PC-3 prostate 43.8% | SK-MEL-5 melanoma 11.1% | LOX IMVI melanoma 26.3% | SK-MEL-2 melanoma 85.6% | EKVX NSCLC 97.1% | SN12C renal 46.6% | UO-31 renal 10% | TK-10 renal 80.1% | ACHN renal 20.6% | CAKI-1 renal 36% | CCRF-CEM leukemia 18%

COC(=O)[C@]12CC[C@@H](C)[C@H](C)[C@@H]1C1=CC[C@@H]3[C@@]4(C)C=C(O)C(=O)C(C)=C4CC[C@@]3(C)[C@]1(C)CC2
active: EKVX NSCLC 1.05% | CCRF-CEM leukemia -26.2% | MOLT-4 leukemia -15.9%
inactive: HCT-15 colon 25.2% | HT29 colon 11.7% | SNB-75 CNS 63% | SNB-19 CNS 59.9% | U251 CNS 43.4% | PC-3 prostate 12.7% | SK-MEL-5 melanoma 29.5% | LOX IMVI melanoma 16.5% | SK-MEL-2 melanoma 27% | SN12C renal 18.9% | UO-31 renal 34.3% | TK-10 renal 14.6% | ACHN renal 22.4% | CAKI-1 renal 33.4% | A498 renal 81.5%

COc1cc(/C=C/c2cc(/C=C/c3ccc(O)c(OC)c3)n(-c3ccccc3)c(=O)n2)ccc1O
active: HT29 colon -13%
inactive: HCT-15 colon 80.8% | SNB-75 CNS 56.9% | SNB-19 CNS 76.2% | U251 CNS 56.1% | PC-3 prostate 70.4% | UACC-62 melanoma 69.9% | LOX IMVI melanoma 61% | SK-MEL-28 melanoma 78.8% | SK-MEL-2 melanoma 79.5% | EKVX NSCLC 71.4% | SN12C renal 71.4% | UO-31 renal 58.6% | TK-10 renal 113% | ACHN renal 81.1% | CAKI-1 renal 83.7% | A498 renal 108% | CCRF-CEM leukemia 28.5% | MOLT-4 leukemia 31.5%

Cn1c2ccccc2c2c3c(c4c5cccnc5[nH]c4c21)C(=O)N(O)C3=O
active: LOX IMVI melanoma 2.63% | MOLT-4 leukemia 0.301%
inactive: HCT-15 colon 67.4% | HT29 colon 28.9% | SNB-75 CNS 61% | SNB-19 CNS 38.1% | U251 CNS 21% | PC-3 prostate 42.4% | SK-MEL-5 melanoma 12.7% | SK-MEL-2 melanoma 97.5% | EKVX NSCLC 85.9% | SN12C renal 22.6% | UO-31 renal 31% | TK-10 renal 97.4% | ACHN renal 17.8% | CAKI-1 renal 24% | A498 renal 109% | CCRF-CEM leukemia 13.2%

O=S(=O)(NCCNc1cc(-c2cn(-c3ccccc3)nc2-c2cccc(O)c2)ccn1)c1ccc(Cl)cc1
active: HCT-15 colon 7.32% | HT29 colon 0.572% | CCRF-CEM leukemia 9.05% | MOLT-4 leukemia 8.1%
inactive: SNB-75 CNS 53.8% | SNB-19 CNS 47.7% | U251 CNS 22.1% | PC-3 prostate 14.9% | SK-MEL-5 melanoma 15.5% | LOX IMVI melanoma 30% | SK-MEL-2 melanoma 34.9% | EKVX NSCLC 52.1% | SN12C renal 39.4% | UO-31 renal 23% | TK-10 renal 50.5% | ACHN renal 28.5% | CAKI-1 renal 41% | A498 renal 34.9%

COC(=O)CCCCCn1c2ccccc2c2c3c(c4c5ccccc5[nH]c4c21)C(=O)N(O)C3=O
inactive: HCT-15 colon 44.1% | HT29 colon 24% | SNB-75 CNS 92% | SNB-19 CNS 29.9% | U251 CNS 10.2% | PC-3 prostate 34.3% | SK-MEL-5 melanoma 33.1% | SK-MEL-2 melanoma 77.3% | EKVX NSCLC 75.3% | SN12C renal 37.8% | UO-31 renal 11.8% | TK-10 renal 74.4% | A498 renal 62% | CCRF-CEM leukemia 11.4%
active: LOX IMVI melanoma -65% | ACHN renal -18.5% | CAKI-1 renal -16.8% | MOLT-4 leukemia -15.6%

Nc1c(C(=O)Nc2c(Cl)cccc2Cl)sc2nc3c(cc12)CCCC3
inactive: HCT-15 colon 41.9% | HT29 colon 43.3% | SNB-75 CNS 71.6% | SNB-19 CNS 82.8% | U251 CNS 74.1% | PC-3 prostate 80% | SK-MEL-5 melanoma 83.1% | LOX IMVI melanoma 59.4% | SK-MEL-2 melanoma 75.8% | EKVX NSCLC 102% | SN12C renal 69.6% | UO-31 renal 84.3% | TK-10 renal 90.2% | ACHN renal 87.7% | CAKI-1 renal 79.3% | A498 renal 79.7% | CCRF-CEM leukemia 55.1% | MOLT-4 leukemia 46.9%

COc1cc2c(cc1-c1c(C)noc1C)ncc1nc(C3CCC(F)(F)CC3)n([C@@H](C)COC(F)F)c12
active: UO-31 renal 3.65% | A498 renal -12.5%
inactive: HCT-15 colon 13.4% | HT29 colon 18.7% | SNB-75 CNS 23.4% | SNB-19 CNS 53.4% | U251 CNS 50.5% | PC-3 prostate 36.7% | UACC-62 melanoma 20.2% | LOX IMVI melanoma 11% | SK-MEL-28 melanoma 47.3% | SK-MEL-2 melanoma 71.4% | EKVX NSCLC 43.4% | SN12C renal 58.5% | TK-10 renal 27.1% | ACHN renal 36.5% | CAKI-1 renal 24.3% | CCRF-CEM leukemia 50.8% | MOLT-4 leukemia 41.4%

Reference: PubChem BioAssay (NCI)
